# According to PubChem BioAssay AID651660 (Broad Institute, 2012):
# Values joined by “and” are separate entries in the source; they are usually repeats but may differ in a detail not shown here. Equal values may be shown once. Screen size: about 1,900 compounds; about 15 (0.8%) were called active. This is one part of a sample in which actives are shown more often than they occur. Values without a mark were called inactive.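 Rule for the calls: active = every replicate shows at least 50% inhibition; inconclusive = mean inhibition at least 50% but some replicate below; inactive = the rest.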
# Molecular target: DNA repair protein RAD52 homolog (Homo sapiens) (UniProt P43351)
# Sequence (P43351 whole entry, looked up): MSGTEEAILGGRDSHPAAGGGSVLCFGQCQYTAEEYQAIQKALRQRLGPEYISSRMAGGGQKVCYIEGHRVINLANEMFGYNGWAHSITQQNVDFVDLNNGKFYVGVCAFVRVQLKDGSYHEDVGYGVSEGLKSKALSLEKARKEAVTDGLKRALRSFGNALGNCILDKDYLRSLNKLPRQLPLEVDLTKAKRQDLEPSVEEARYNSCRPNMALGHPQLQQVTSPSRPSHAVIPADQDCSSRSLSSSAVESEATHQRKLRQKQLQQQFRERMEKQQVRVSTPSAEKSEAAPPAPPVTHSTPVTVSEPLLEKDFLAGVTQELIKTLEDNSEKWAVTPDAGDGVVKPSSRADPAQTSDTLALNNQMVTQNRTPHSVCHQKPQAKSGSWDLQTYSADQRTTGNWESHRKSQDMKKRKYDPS
# Assay: RAD52 ssDNA annealing inhibitors, primary screen, biochemical, FRET, single point (AID 651660);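 note: 0% = median of neutral control wells and 100% = median of positive control wells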
# Details: Recombinant RAD52 ssDNA annealing, FRET fluorescence, 30 min; at 18.7 µM; hits give high values
row,SMILES,inhibition
1,Nc1c2c(nc3ccccc13)CCCC2,18.1%
2,COc1ccc(-c2nc(C)c(C(C)=O)n2O)cc1OC,-4.44%
3,CN1C(=O)C(O)(CC(=O)/C=C/C=C/c2ccccc2)c2ccccc21 (stereo not drawn),-13.6%
4,CN1CC2CCCC3(C1)C(=O)NC1(CCCCC1)N=C23 (stereo not drawn),-2.27%
5,COc1c2ccoc2nc2c(OC)cccc12,10.6%
6,O=C(O)CCCNc1ccc(S(=O)(=O)Nc2ccccc2C(=O)O)cc1C(=O)O,-12.9%
7,Cc1nc(N[C@@H](Cc2c[nH]c3ccccc23)C(=O)O)c2oc3ccccc3c2n1,-19.8%
8,O=C(OCC1OC2OC3(CCCCC3)OC2C2OC3(CCCCC3)OC12)c1ccccc1 (stereo not drawn),-6.56%
9,CC1(C)CC(=O)c2cn3c(nc2C1)nc1ccccc13,-4.04%
10,CCN(CC)CCCNC(=O)C1c2ccccc2Oc2ccccc21,4.59%
11,COc1ccc2c(C=O)cn(C)c2c1,-1.85%
12,CN(C)CCCN1c2ccccc2CCc2ccc(Cl)cc21,16%
13,CN(Cc1ccccc1)CC(O)COc1ccc(CNCc2cccnc2)cc1 (stereo not drawn),25.5%
14,CC(=O)C1=C(NC(=O)c2ccc(C(F)(F)F)cc2)C[C@@H]2[C@H]1C2(C)C,4.2%
15,Cc1c(NC(=O)c2cccs2)cccc1[N+](=O)[O-],0.122%
16,CCn1c(O)c(/C=C2\C=Nc3ccccc32)sc1=O,8.58%
17,Cc1cccc(Nc2ccccc2C(=O)O)c1C,-13.3%
18,O=C(O)c1ccc(-c2ccc(O)c(F)c2)cc1,-3.36%
19,Cn1c2ccccc2c2cc(/C=C(\NC(=O)c3ccccc3)C(=O)O)ccc21,-10.8%
20,Cc1ncc(C(=O)O)c(C(=O)O)c1N,-18.8%
21,Cc1ccc(C2CC(=O)C(C=NCCN3CCN(C(=S)Nc4ccccc4)CC3)=C(O)C2)cc1 (stereo not drawn),4.06%
22,O=C(CSCc1ccccc1)NCCCN1CCOCC1,7.56%
23,CCOC(=O)c1ccc(N2C(=O)C(CC(N)=O)N(CCc3ccc(OC)c(OC)c3)C2=S)cc1 (stereo not drawn),3.53%
24,O=C(NCCc1ccccc1)C1CCN(C2CCN(Cc3ccco3)CC2)CC1,-15.9%

row,SMILES,inhibition
1,CCN(CC)CCNc1ccc(CO)c2sc3ccccc3c(=O)c12,61.5% (active)
2,O=[N+]([O-])c1cc(/C=N/n2cnnc2)ccc1N1CCCC1,-0.23%
3,OCCOCCN1CCN(C(c2ccccc2)c2ccc(Cl)cc2)CC1 (stereo not drawn),7.68%
4,CN(C)CCCN1c2ccccc2Sc2ccccc21,7.51%
5,NCCOc1ccccc1OCCN,2.09%
6,CCOC(=O)c1cnc2ccc(C(=O)OC)cc2c1Nc1ccc2c(c1)OCCO2,0.862%
7,C[C@]12CC[C@@H]3c4ccc(O)cc4CC[C@H]3[C@@H]1C[C@@H](O)[C@@H]2O[C@@H]1O[C@H](C(=O)O)[C@@H](O)[C@H](O)[C@H]1O,5.26%
8,CC(C)CC(NC(=O)CNC(=O)C1O[C@@H]2OC(C)(C)O[C@@H]2[C@H]2OC(C)(C)O[C@@H]12)C(=O)O (stereo partly drawn),-7%
9,COc1cccc2c(O)cc(=O)n(C)c12,6.83%
10,COc1cc(/C=C/C(=O)N2CCCC2)cc(OC)c1OC,-3.32%
11,O=C1c2cccc3cccc(c23)C(=O)N1c1ccccn1,-4.1%
12,CCCCOc1cc(C(=O)NCCN(CC)CC)c2ccccc2n1,8.91% and -1.38%
13,COc1ccc(C(=O)C2CCCCC2=O)cc1 (stereo not drawn),-11.5%
14,COc1ccccc1N=CC1=C(O)CC(c2ccccc2)CC1=O (stereo not drawn),-25.4%
15,CC(C)COCC1CC2(CC(C)(c3csc(N)n3)OC2=O)C(=O)O1 (stereo not drawn),-11.3%
16,CSCC[C@H](NC(=O)NC1CCCC1)C(=O)O,-5.4%
17,COc1ccc(CNCCC(c2ccc(F)cc2)c2ccc(OC(C)C)cc2)cc1OC (stereo not drawn),57.6% (active)
18,O=C(Nc1nc2ccccc2s1)c1ccc(F)cc1,4.49%
19,COc1ccc(N2C(=O)[C@@H]3Cc4ccccc4CN3C2=O)cc1,-7.83%
20,Cn1c2ccc(CC(=O)O)cc2c2cc(CC(=O)O)ccc21,-173%
21,CC(=O)N(CCC(Cc1ccccc1)c1ccco1)Cc1ccco1 (stereo not drawn),-17.2%
22,CCOC(=O)c1cnc2ccccc2c1NCCO,10.9%
23,O=C(NCCCCCc1nc2ccccc2[nH]1)c1ccccc1Cl,-0.634%
24,COc1ccc2c(c1)[N+](C)(C)C(C)(C)C=C2C,2.05%
